# Data from PubChem BioAssay AID463187 (University of Pittsburgh Molecular Library Screening Center, 2010).
# Screen size: about 220,000 compounds; about 1,500 (0.68%) were called active. Many of the other results were omitted from the sample, so actives are more common in it than they were. A number with no mark means an inactive call.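 The calls were made as follows: active = Hck-Nef kinase inhibition above about 50% (limit read from the data); inactive = inhibition below that limit.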
# Molecular target: Tyrosine-protein kinase HCK (Homo sapiens) (UniProt P08631)
# Sequence (P08631 whole entry, looked up): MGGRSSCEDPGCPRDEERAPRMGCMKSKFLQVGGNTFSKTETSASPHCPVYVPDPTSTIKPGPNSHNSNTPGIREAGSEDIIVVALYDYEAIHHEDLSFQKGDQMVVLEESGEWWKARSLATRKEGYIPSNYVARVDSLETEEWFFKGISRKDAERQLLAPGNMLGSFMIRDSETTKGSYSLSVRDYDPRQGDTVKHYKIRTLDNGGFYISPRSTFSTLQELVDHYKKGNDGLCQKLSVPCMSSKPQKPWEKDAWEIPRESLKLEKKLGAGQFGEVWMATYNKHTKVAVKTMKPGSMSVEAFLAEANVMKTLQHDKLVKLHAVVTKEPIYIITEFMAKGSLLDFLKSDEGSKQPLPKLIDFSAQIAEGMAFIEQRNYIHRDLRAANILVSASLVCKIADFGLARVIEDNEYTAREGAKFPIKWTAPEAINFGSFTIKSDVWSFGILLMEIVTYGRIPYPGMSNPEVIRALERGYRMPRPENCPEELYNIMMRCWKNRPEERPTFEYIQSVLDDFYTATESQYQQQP
# Assay: Hck:Nef complex kinase activity blockers – biochemical, Z-Lyte FRET, 384-well, Hck-YEEI, primary screen (AID 463187);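 also: 0% = DMSO with Hck plus Nef and 100% = Hck alone without Nef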
# Settings: Recombinant Hck-YEEI plus Nef, Z-Lyte FRET kinase assay; at 20 µM; stronger effect = higher value
row,Structure (SMILES),inhibition
1,COc1ccc(Cl)cc1C(=O)NCc1cn(C)nc1C,0.825%
2,CC(C)n1cnc2c(Nc3cccc(Cl)c3)nc(N(CCO)CCCO)nc21,112% (active)
3,Cc1ccc2nc(/C(C#N)=C\c3ccc(OC(=O)c4cccs4)cc3)[nH]c2c1,57.1% (active)
4,Cc1c(CCOC(=O)CC23CC4CC(CC(C)(C4)C2)C3)sc[n+]1Cc1ccc([N+](=O)[O-])cc1,6.69%
5,O=[N+]([O-])c1ccc(F)cc1Oc1nc(-c2cccnc2)nc2ccccc12,13.2%
6,CC(C)Oc1ccc(C(=O)NC(C)(C)CO)cc1,4.72%
7,C=C(C)COc1ccc(-c2nc(N)ncc2-c2ccccc2OC)c(O)c1,68.8% (active)
8,Cc1cccc(NS(=O)(=O)c2ccc(C)c(C(N)=O)c2)c1,-7.85%
9,Cc1cc(Br)ccc1SCC(=O)OCC(=O)NCc1ccc2c(c1)OCO2,-1.74%
10,O=C(Nc1ccc(S(=O)(=O)Nc2nccs2)cc1)c1cc(-c2ccncc2)nc2ccccc12,75% (active)
11,O=C1CSC(=S)N1/N=C/c1ccc(O)c([N+](=O)[O-])c1,118% (active)
12,CCCN(CCC)c1ccc(C(O)c2nnc(-c3ccccc3)o2)cc1 (stereo not given),-0.222%
13,Cc1c(NC(=O)/C=C/C(=O)O)cccc1[N+](=O)[O-],0.166%
14,COc1ccc(NC(=O)c2oc3ccc(S(=O)(=O)N4CCOCC4)cc3c2C)cc1,-8.31%
15,CC(C)n1c(-c2cccs2)nc2ccccc21,10.6%
16,N#Cc1c(-c2ccc(F)cc2)cc(C2CC2)nc1SCC(=O)c1cccs1,3.07%
17,CCC(O)C1CCN(Cc2cn(-c3ccc(OC)cc3)nc2-c2cccc(F)c2)CC1 (stereo not given),-11.2%
18,O=C(O)/C=C/c1cn(Cc2ccccc2)nc1-c1cccs1,-1.06%
19,O=C(Cc1c(O)c2ccccc2[nH]c1=O)NCc1ccccc1,2.47%
20,Cc1ccc(C)c(NC(=S)NCC(c2cccnc2)N2CCOCC2)c1 (stereo not given),0.595%
21,Oc1c(Cl)cc(Cl)c(Cl)c1Cc1c(O)c(Cl)cc(Cl)c1Cl,58.4% (active)
22,O=C(Nc1ccc(Cl)cc1)Nc1ccc(Oc2cccnc2)nc1,-9.14%
23,Cc1ccc(SC(CC(=O)c2ccc(C(C)(C)C)cc2)C(=O)O)cc1 (stereo not given),73.6% (active)
24,Clc1ccccc1CSc1nnc(-c2ccco2)c(-c2ccco2)n1,21.2%
25,OCCCNc1nccc(-c2cc(Nc3cccc(Cl)c3)ncn2)n1,17.4%
